# This is a sample that favours compounds with a hit; in the whole collection about 19% have one here.
# TDP1 cell noCPT: qHTS for Inhibitors of human tyrosyl-DNA phosphodiesterase 1 (TDP1): qHTS in cells in absence of CPT; DT40 Tdp1-/- hTDP1 cells, no CPT, ATP luminescence, 48 h; Potency, µM (doses to about 46.2 µM), for the others: at the top dose activity change, negative = growth inhibition, hits mostly inhibitors; 15% of 420,000 active; AID 686978, 2013; note: potency is the fitted concentration of half-maximal effect; % is set by controls: 0 for no effect and ±100 for the full control effect; nearly all actives have a fitted effect of over 55% in size
#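 Seeded 400 DT40-hTDP1 cells/well (vehicle DMSO, no 20 nM CPT); pinned compounds; ≥48 hr at 37 °C; CellTiter-Glo luminescence as viability measure.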
# DT40 TDP1 CPT: DT40-hTDP1 cell growth loss with CPT; chicken DT40 Tdp1-/-;hTDP1 cells + 20 nM CPT, ATP luminescence, 48 h; Potency, µM (series often up to 46.2 µM), for the others: top-dose activity change, negative = growth inhibition, actives largely listed as inhibitors; AID 686979; 12% of 420,000 active; note: potency is the fitted concentration of half-maximal effect; % is set by controls: 0 for no effect and ±100 for the full control effect; nearly all actives have a fitted effect of over 55% in size
#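 Cell growth measured by CellTiter-Glo luminescence after a minimum 48 h, 37 C compound exposure with 20 nM CPT in Tdp1-knockout DT40 cells stably expressing hTDP1, seeded 400/well; qHTS titration format.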
# TGFb inhibitor: TGF-b pathway inhibition. 1.2% of 410,000 active. HepG2 CAGA-GFP TGF-b/SMAD3 reporter, GFP fluorescence, 18 h; TGF-beta stimulated, 500 pg/mL final. AID 588855. Potency, µM (top dose mostly 46.1 µM), for inactives: top-dose activity, negative = inhibition, actives largely listed as inhibitors; note: potency is the fitted concentration of half-maximal effect; % is set by controls: 0 for no effect and ±100 for the full control effect; nearly all actives have a fitted effect of over 65% in size
#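 GFP signal (ex488/em500-530) from TGF-beta-stimulated HEPG2 CAGA-GFP cells, 500 pg/mL final, 18 h at 37 degrees C in DMEM plus 1% FBS, normalized to unstimulated and DMSO-stimulated controls.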
# HepG2 tox: counter-screen for TGF-b inhibitors: cytotoxicity in HepG2 cells; HepG2 CAGA-GFP viability, ATP luminescence, 18 h; Potency, µM (doses to about 46.1 µM), without a hit: top-dose activity change, negative = cytotoxicity, actives largely listed as cytotoxic; 0.76% of 410,000 active; note: potency is the fitted concentration of half-maximal effect
#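 CellTiter-Glo luminescence gave cytotoxicity after 18 hours at 37 degrees C. The cells were HepG2 CAGA-GFP in 1% FBS DMEM, stimulated with 500 pg/mL TGF-beta after compound addition. %Activity was normalised to no-cell wells (complete cell-killing) and DMSO (no toxicity), and curves were fitted and classified.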
# IL1B secr inh: inhibitors of inflammasome signaling (IL-1 beta secretion); THP-1 LPS/ATP IL-1B secretion, AlphaLISA, 16 h; stronger effect = lower value; AID 743279; activity change, % at 57.5 µM; 4.7% of 360,000 active; in the data active = activity change below about -50%; inconclusive = mostly about -30% to -49%; note: % is set by controls: 0 for no effect and ±100 for the full control effect
#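 Secreted IL-1B measured by AlphaLISA bead assay after 16 h compound exposure of THP-1 cells; compounds (final up to 57.5 uM) added 1 h before LPS (250 ng/mL) and ATP (1.25 mM) stimulation; lower signal means less secretion.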
# S-ASM inh: inhibitors of human secretory acid sphingomyelinase. P17405. placental ASM, HMU-PC fluorogenic substrate, 60 min. Potency, µM (titrated, usually from 57.5 µM), without a hit: top-dose activity change, negative = inhibition, actives largely listed as inhibitors. 0.006% of 340,000 active; note: potency is the fitted concentration of half-maximal effect
# Target sequence (P17405 47-631 limits assumed): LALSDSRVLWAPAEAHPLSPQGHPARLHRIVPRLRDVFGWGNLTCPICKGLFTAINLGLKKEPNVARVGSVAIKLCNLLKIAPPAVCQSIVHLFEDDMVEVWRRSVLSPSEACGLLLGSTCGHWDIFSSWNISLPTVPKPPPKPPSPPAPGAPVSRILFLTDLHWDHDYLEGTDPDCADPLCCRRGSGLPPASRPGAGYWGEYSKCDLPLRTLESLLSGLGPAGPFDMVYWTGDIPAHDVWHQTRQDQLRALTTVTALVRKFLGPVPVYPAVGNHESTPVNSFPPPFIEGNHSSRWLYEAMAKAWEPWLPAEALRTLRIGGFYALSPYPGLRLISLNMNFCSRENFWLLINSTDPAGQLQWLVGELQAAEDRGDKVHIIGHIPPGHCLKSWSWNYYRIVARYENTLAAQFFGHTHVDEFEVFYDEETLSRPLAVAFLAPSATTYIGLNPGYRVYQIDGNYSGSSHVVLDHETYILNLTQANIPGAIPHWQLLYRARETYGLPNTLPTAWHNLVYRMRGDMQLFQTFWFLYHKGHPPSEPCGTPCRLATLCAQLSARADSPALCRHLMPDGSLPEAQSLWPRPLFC
#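 Steps: dispense placental human ASM, pin compound, wait 10 min at room temperature, add HMU-PC0 substrate at 9 uM final, incubate 60 min at 37 °C, add stop solution raising pH to 10, read fluorescence.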
# An asterisk follows results filed as active; i = inactive; u = inconclusive; x = no result given; [ ] = remark or other dose. Unless noted, calls come from the whole dose curve; as a rule, active = well fitted curve in the direction sought with a large enough effect; inconclusive = small, poorly fitted or top-dose-only effect, or another doubt; inactive = no such curve, though single readings can be large; an effect the other way counts as inactive or inconclusive.
SMILES,TDP1 cell noCPT,DT40 TDP1 CPT,TGFb inhibitor,HepG2 tox,IL1B secr inh,S-ASM inh
Cn1ccnc1C(OC(=O)c1ccccc1)C(F)(F)F (configuration not stated),u,u,-9%,2%,17,0%
Cc1nn(-c2ccccc2)c2c1C(c1ccc([N+](=O)[O-])cc1)N1C(=N2)C(=O)Nc2ccccc21 (configuration not stated),15µM*,u,u,11%,-75*,u
O=C(Nc1cccc(Cl)c1Cl)C1CCN(C(=O)c2cccs2)CC1,3%,-20%,-24%,-33%,-5,0%
CCOC(=O)O[C@]1(C(=O)OCCl)CC[C@H]2[C@@H]3CCC4=CC(=O)C=C[C@]4(C)[C@H]3[C@@H](O)C[C@@]21C,-5%,-14%,x,x,x,x
CC1CN(CCC(=O)NC(c2cccnc2)C(F)(F)F)Cc2cc(Cl)ccc2O1 (configuration not stated),u,-13%[9.04 µM],x,x,x,x
COc1ccccc1/C=C/C1(C(=O)NC2CCCC2)CC(=O)N1c1ccc(C)cc1 (configuration not stated),23µM*,u,u,-13%,-12,-1%
Cc1cc(C)c2c(CN3CCN(C)CC3)cc(=O)oc2c1,-7%,-10%,16%,2%,-4,-10%
Cc1c(Br)cccc1NC(=O)C1(C)CCN1Cc1ccccc1OC(F)F (configuration not stated),u,26µM*,u,-91%,-2,x
COc1cc(NC(=O)c2sc3ncn(CC(=O)N4CCCCC4C)c(=O)c3c2C)cc(OC)c1OC (configuration not stated),12µM*,u,4%,-2%,-11,x
Cc1cccc(N2CCN(C(=O)C3CCN(S(=O)(=O)Cc4ccccc4)CC3)CC2)c1C,9.2µM*,7.3µM*,u,18µM*,x,x
CC(C)CN(C(=O)COC(=O)c1cc2ccccc2cc1O)c1c(N)n(Cc2ccccc2)c(=O)[nH]c1=O,u,u,-13%,-15%,-54*,21%
CCN(CC)c1nc(-c2ccc(C(C)(C)C)cc2)nc2ccccc12,u,23µM*,11%,1%,x,x
Cc1cccc(Cn2cc3c(=O)n(CC(=O)Nc4c(C)cccc4C)nc-3c3cc(F)ccc32)c1,-8%,-1%,-5%,3%,x,x
CCOc1ccc(NC(=O)CSc2nc3ccsc3c(=O)n2CCC(=O)O)cc1,24%,-3%,-2%,8%,19,0%
O=C1OCCN1C(=O)[C@H]1[C@H](c2ccc(F)cc2)C(c2ccc(F)cc2)=NN1c1ccc(Br)cc1,u,u,11µM*,-48%,-61*,i
O=c1c2ccccc2nc(/C=C/c2c[nH]c3ccccc23)n1-c1ccc([N+](=O)[O-])cc1,u,10µM*,-1%,3%,11,-14%
CC(=O)c1cccc(NC(=O)C2Cc3c(-c4cccc(F)c4)ccnc3O2)c1 (configuration not stated),u,18µM*,7%,6%,0,x
COc1cccc(C(=O)N/N=C/c2ccc(Oc3ccc([N+](=O)[O-])cn3)c(OC)c2)c1,u,21µM*,-18%,7%,-8,-1%
O=C(CSc1cn(CC(=O)N2CCCCC2)c2ccccc12)NCc1ccccc1,u,u,0%,-21%,x,x
CCN(CC)C1=CC2=CC(=C(C#N)C#N)CCC2CC1 (configuration not stated),u,-14%,-78%,5%,-2,-9%
Cc1ccc(S(=O)(=O)c2nc(S(=O)(=O)c3ccc(C)cc3)c(N3CCN(CCO)CC3)s2)cc1,u,23µM*,-16%,-13%,-68*,-2%
COc1ccc(-n2nnnc2SCC(=O)N2CCOCC2)cc1,-19%,-19%,-2%,0.56µM*,-5,9%
COc1ccccc1OCC(O)Cn1c(=N)n(CCN2CCCCC2)c2ccccc21 (configuration not stated),16µM*,u,31%,-44%,-53*,3%
CCc1noc(C)c1C(=O)OCC(=O)c1ccc(NC(C)=O)cc1F,21µM*,u,7%,13%,26,-3%
CC1(C)CC23C(=O)CCC(O)C2(C)CCC13 (configuration not stated),-6%,-6%,x,x,x,x
SMILES,TDP1 cell noCPT,DT40 TDP1 CPT,TGFb inhibitor,HepG2 tox,IL1B secr inh,S-ASM inh
Cn1c(=O)c(Cc2ccccc2)c(O)c2ccccc21,-15%,u,2%,-4%,-9,1%
CC(=O)c1cccc(NC(=O)C2Cc3c(-c4ccco4)ccnc3O2)c1 (configuration not stated),16µM*,u,0%,-7%,0,x
COc1cc(C)c(Cc2cnc(N)nc2N)cc1OC,13µM*,u,28%,2%,x,x
COc1cccc(NS(=O)(=O)c2ccc3[nH]cc(C(=O)NCCc4ccccc4)c(=O)c3c2)c1,u,u,-1%,-25%,x,x
Cc1ccc(N2CCN(C(=S)c3ccc(-c4cccc([N+](=O)[O-])c4)o3)CC2)cc1,-14%,-5%,-36%,-20%,0,-3%
CC(CCc1ccco1)NC(=O)c1cc2c(-c3ccccc3F)nn(C)c2s1 (configuration not stated),u,u,-11%,-3%,-24,-10%
CC(Oc1ccc(F)cc1)C(=O)Nc1cccc(S(=O)(=O)N(C)c2ccccc2)c1 (configuration not stated),16µM*,u,u,-4%,9,x
COc1c(S(=O)(=O)N2CCN(C(=O)c3ccco3)CC2)ccc(Cl)c1Cl,-22%,-27%,-18%,-5%,-1,1%
Cc1cc(Cl)c(OCCCN2CCCCC2)c(Br)c1,u,-7%,2%,-27%,-79*,3%
COc1cc2c(cc1NC(=O)C(Cl)Cl)-c1ccc(NC(=O)C(Cl)Cl)cc1C2,8.2µM*,8.2µM*,4.5µM*,7.9µM*,-97*,-1%
Cc1ccsc1/C=N/NC(=O)CNC(=O)c1cccc([N+](=O)[O-])c1C,-17%,-9%,0%,1%,5,3%
COc1ccc(CCNC(=O)C(C)n2nc(C)c3sc4ccccc4c3c2=O)cc1OC (configuration not stated),18µM*,15µM*,28%,6%,x,x
COc1ccc(C2=NCCn3nc4cc([N+](=O)[O-])ccc4c32)cc1,-8%,-20%,-10%,-3%,7,2%
Cc1cc(F)ccc1NC(=O)CCSc1nc(-c2ccco2)cc(C(F)(F)F)n1,-24%,-24%,-13%,9%,x,x
Cc1nc(SCC(=O)OCc2ccccc2)c(C#N)c(-c2ccccc2)c1C(=O)Nc1ccccc1,u,u,-5%,-4%,24,0%
CCOC(=O)N1CCC(NC(=O)c2ccc3c(c2)N(C)C(=O)/C(=C/c2cccc(OC)c2)S3)CC1,18µM*,18µM*,-6%,-7%,1,-1%

# Assay outcomes (PubChem)
